# Results reported in PubChem BioAssay (NCATS).
# Results filed as inconclusive are left out. Entries that show only a call come without a potency. Activity calls are given as the source filed them. Calls follow the shape of the dose curve; as a rule, active = well fitted inhibition curve with a large enough effect; inconclusive = small, poorly fitted or top-dose-only effect; inactive = flat fitted curve, though single readings scatter.
# Tests used:
# [1] = target: Glutathione peroxidase 1 (Homo sapiens) (UniProt P07203); assay: Primary qHTS Assay for Inhibitors of Recombinant Selenoprotein Glutathione Peroxidase 1 (GPX1) (AID 1845191); also: potency is read from the fitted curve at half-maximal effect
# How it was run: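 GPX1 10 nM, GR 100 nM, GSH 1 mM, NADPH 0.5 mM, CHP 0.5 mM (final). 30-min cpd preincubation, RT. Ex340/Em450 read t=0, t=15 min.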
# [2] = target: Phospholipid hydroperoxide glutathione peroxidase GPX4 (Homo sapiens) (UniProt P36969); assay: Primary qHTS Assay for Inhibitors of Recombinant Selenoprotein Glutathione Peroxidase 4 (GPX4) (AID 1845192)
# How it was run: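 qHTS, GR-coupled: GPX4 200 nM + cpd 30 min RT → GSH 1 mM, NADPH 0.5 mM, GR 100 nM → CHP 0.5 mM start; fluor 340/450 at t0 and t15 min; no-enzyme wells as control.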
# Also: nearly all actives have a fitted effect of over 65% in size.
# Glutathione peroxidase 1 (Homo sapiens), sequence (P07203 whole entry, looked up): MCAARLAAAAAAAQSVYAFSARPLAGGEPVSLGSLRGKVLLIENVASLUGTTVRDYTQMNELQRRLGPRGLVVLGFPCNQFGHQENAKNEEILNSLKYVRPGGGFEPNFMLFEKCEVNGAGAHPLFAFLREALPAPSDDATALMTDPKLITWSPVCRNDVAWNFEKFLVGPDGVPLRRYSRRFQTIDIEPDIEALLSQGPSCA
# Phospholipid hydroperoxide glutathione peroxidase GPX4 (Homo sapiens), sequence (P36969 whole entry, looked up): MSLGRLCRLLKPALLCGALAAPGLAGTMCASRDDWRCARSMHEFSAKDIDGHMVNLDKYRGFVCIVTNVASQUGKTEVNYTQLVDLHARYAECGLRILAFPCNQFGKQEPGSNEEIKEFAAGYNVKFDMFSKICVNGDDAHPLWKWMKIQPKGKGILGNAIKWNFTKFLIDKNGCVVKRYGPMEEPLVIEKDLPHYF
Compound,Potency [1],Potency [2]
OC[C@H]1O[C@@H](n2cnc3c(NC4CCCCC4)ncnc32)[C@H](O)[C@@H]1O,inactive,inactive
O=C1CN(/N=C/c2ccc([N+](=O)[O-])o2)C(=O)N1,inactive,inactive
COc1ccc(Br)cc1S(=O)(=O)NC(=O)/C=C/c1ccccc1Cc1ccc2ccccc2c1,inactive,inactive
CCOC(=O)C1=C(C)NC(C)=C(C(=O)OCC)C1c1c(F)c(F)c(F)c(F)c1F,inactive,inactive
COC(=O)c1c(C)[nH]c(C)c1C(=O)c1ccccc1Cc1ccccc1,inactive,inactive
O=P(O)(O)C(Cl)(Cl)P(=O)(O)O,inactive,inactive
Fc1cccc(/C=N/N=C/c2cccc(F)c2)c1,inactive,inactive
CCCCCCCC/C=C/C(=O)O,inactive,inactive
S=c1[nH]c2ccccc2s1,inactive,inactive
CCN(CC)c1ncnc2c1ncn2[C@@H]1O[C@H](COP(=O)(O)OP(=O)(O)C(Br)(Br)P(=O)(O)O)[C@@H](O)[C@H]1O,inactive,inactive
NC(=S)c1ccc[n+]([C@@H]2O[C@@H](COP(=O)([O-])OP(=O)(O)OC[C@H]3O[C@@H](n4cnc5c(N)ncnc54)[C@H](OP(=O)(O)O)[C@@H]3O)C(O)C2O)c1 (stereo partly drawn),inactive,inactive
CCCCCCCCCCCCOCCO,inactive,inactive
Cn1c(=O)c2[nH]c(-c3ccccc3)nc2n(C)c1=O,inactive,inactive
CC(C)(C)c1ccc(S(=O)(=O)/C=C/C#N)cc1,inactive,inactive
NC(N)=NC(=O)c1nc(Cl)c(N2CCCCCC2)nc1N,inactive,inactive
CNCC[C@H](Oc1ccc(C(F)(F)F)cc1)c1ccccc1,inactive,inactive
CC(C)NC[C@@H](O)c1ccc(O)c(O)c1,inactive,inactive
NCCCS(=O)(=O)O,inactive,inactive
Cn1c(=O)c(-c2c(Cl)cccc2Cl)cc2cnc(Nc3ccc(N4CCOCC4)cc3)nc21,inactive,inactive
C[C@@H](CN1CCC(Cc2ccccc2)CC1)[C@@H](O)c1ccc(O)cc1,inactive,inactive
Oc1ccc(C2CNCc3sccc32)cc1O (stereo not drawn),inactive,inactive
Clc1ccc(N2CCN(Cc3cc4ccccn4n3)CC2)cc1,inactive,inactive

Compound,Potency [1],Potency [2]
COCCOc1cc2nc[nH]c(=O)c2cc1OCCOC,inactive,inactive
N#C/C(=C\c1ccc(-c2cc(Cl)ccc2Cl)o1)C(=O)Nc1cccc2ncccc12,inactive,inactive
O=c1[nH]c2cc(C(F)(F)F)ccc2n1-c1cc(C(F)(F)F)ccc1O,inactive,inactive
O=C(O)CC[C@@H](C(=O)O)N1C(=O)c2ccccc2C1=O,inactive,inactive
CCCN(CC1CC1)c1nc(C)nc(Nc2c(Cl)cc(Cl)cc2Cl)c1Cl,inactive,inactive
CCCCC1C(=O)N(c2ccccc2)N(c2ccc(O)cc2)C1=O (stereo not drawn),inactive,inactive
COc1ccccc1CN[C@@H]1CCCN[C@@H]1c1ccccc1,inactive,inactive
Nc1ncnc2c1ncn2[C@@H]1O[C@H](COP(=O)(O)CP(=O)(O)OP(=O)(O)O)[C@@H](O)[C@H]1O,inactive,inactive
NS(=O)(=O)C#Cc1ccccc1,inactive,inactive
NO,inactive,inactive
Nc1nc(Cl)nc2c1ncn2[C@@H]1O[C@H](CO)[C@@H](O)[C@H]1O,inactive,inactive
C[N+]1(C)CCC(OC(=O)C(c2ccccc2)c2ccccc2)CC1,inactive,inactive
CC[C@H]1OC(=O)[C@H](C)[C@@H](O[C@H]2C[C@@](C)(OC)[C@@H](O)[C@H](C)O2)[C@H](C)[C@@H](O[C@@H]2O[C@H](C)C[C@H](NC)[C@H]2O)[C@](C)(O)C[C@@H](C)CN(C)[C@H](C)[C@@H](O)[C@]1(C)O,inactive,inactive
Brc1cc2c(cc1[C@H]1Nc3ccccc3[C@H]3C=CC[C@H]31)OCO2,inactive,inactive
CO/N=C(\C(=O)N[C@@H]1C(=O)N2C(C(=O)O)=C(COC(C)=O)CS[C@H]12)c1csc(N)n1,8.06 µM (active),inactive
COc1cc2c(CCNC(C)=O)c[nH]c2cc1Cl,inactive,inactive
Cc1cc2c(cc1Cl)N(C(=O)Nc1ccc(Oc3cccnc3C)nc1)CC2,inactive,inactive
NC(=O)C(=O)O,inactive,inactive
CNC(=O)[C@H]1O[C@@H](n2cnc3c(NCc4cccc(I)c4)ncnc32)[C@H](O)[C@@H]1O,inactive,inactive
Cc1cc(NC2CCCCC2)nc(-n2nc(C)cc2C)n1,inactive,inactive
Nc1nc(Nc2ccccc2)nc2c1ncn2[C@@H]1O[C@H](CO)[C@@H](O)[C@H]1O,inactive,inactive
CN(C)CCC(c1ccc(Cl)cc1)c1ccccn1 (stereo not drawn),inactive,inactive
